In all, about 50,000 compounds went through this assay and about 800 (1.6%) showed an effect of 50% or more. Shown is part of a subset that was picked to be rich in strong results.

In the test the target is Bcl-2-like protein 10 (Homo sapiens) (UniProt Q9HD36). Description: TR3 peptide-Bcl-B binding displacers, biochemical primary FP assay, phenotype converters (AID 1240).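 Further: 0% = Bcl-B with tracer peptide and DMSO and 100% = tracer peptide lacking Bcl-B.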 The following applies: GST-Bcl-B / FITC-TR3 peptide fluorescence polarization; stronger effect = higher value; compound at 3.75 mg/L. In general terms: Polarisation of emitted light reports the rotation of a fluorescent probe.
Bcl-2-like protein 10 (Homo sapiens), sequence (Q9HD36 whole entry, looked up): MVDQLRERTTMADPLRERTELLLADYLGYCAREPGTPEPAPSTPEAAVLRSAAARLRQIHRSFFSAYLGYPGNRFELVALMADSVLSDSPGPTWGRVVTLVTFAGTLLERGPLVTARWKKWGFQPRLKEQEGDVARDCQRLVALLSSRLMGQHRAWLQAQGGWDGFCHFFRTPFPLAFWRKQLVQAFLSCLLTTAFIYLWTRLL
In the case of `COc1ccccc1OCCn1cc(C=C2C(=O)N(C)C(=O)N(C)C2=O)c2ccccc21`, the displacement was 3.5%.

On to `Cc1ccc(N=C2NC(=O)/C(=C\c3ccc(C)o3)S2)cc1`, for which the displacement was -9.8%.

Regarding `COc1ccc(CC(=O)N=Nc2c(O)n(CN3CCN(C)CC3)c3ccccc23)cc1`, the displacement was -3%.

For the molecule `O=C(CSc1ccc(Cl)cc1)NCCc1ccc(F)cc1`, the displacement is -8.3%.

As to `O=C(/C=C/c1ccc([N+](=O)[O-])cc1)Nc1ccc(F)cc1`, the displacement came out at -2.7%.

Turning to `Cc1ccc(S(=O)(=O)N/N=C/c2ccc(-c3ccc([N+](=O)[O-])cc3C)o2)cc1`, the displacement came to 52.8%.

For `CN1CCN(Cc2c(O)ccc3cc(-c4nc5ccccc5s4)c(=O)oc23)CC1`, the displacement came out at 121%.

As to `C=COCCNC(=O)C(=O)Nc1ccc(F)cc1`, the displacement is 5%.

As for `NC1=NC(=O)/C(=C/c2ccc(-c3ccc([N+](=O)[O-])cc3Br)o2)S1`, the displacement was -5.3%.

With `CCCCN1C(=O)/C(=C\c2ccc(N(CC)CC)cc2)SC1=S`, the displacement turned out to be -18.9%.

As for `COc1ccc(N2C(=O)/C(=C/c3cn(Cc4ccccc4)c4ccccc34)C(=O)NC2=S)cc1`, the displacement was 25%.

On to `CCc1ccccc1NC(=O)c1c(NC(=O)c2ccccc2Br)sc2c1CCC2`, for which the displacement is -4.1%.

Take `CCOC(=O)C1=C(N)OC2=C(C(=O)CCC2)C1c1ccc(Cl)cc1Cl` (stereo not drawn): the displacement came out at -2.9%.

For the molecule `Cc1cc(/C=C2\C(=O)NC(=S)N(c3ccc(Cl)cc3)C2=O)c(C)n1C`, the displacement was found to be 29.5%.

With `CNc1cc([N+](=O)[O-])ccc1N/C=C\C(=O)c1ccc2ccccc2c1`, the displacement stood at 14.1%.

On to `COC(=O)C1=C(C)N(c2cc(C)cc(C)c2)/C(=C\c2sccc2C)C1=O`, for which the displacement was 27%.

For `COC(=O)C1=C(C(=O)OC)C2(OC1c1cccc(F)c1)C(=O)c1ccccc1C2=O` (stereo not drawn), the displacement came out at -0.3%.

On to `O=C(/C=C/c1ccc(-c2cccc([N+](=O)[O-])c2)o1)c1ccco1`, for which the displacement was determined as 79.3%.

For the molecule `CC(=O)c1cccc(NC(=O)/C(=C\c2ccc(Br)cc2)NC(=O)c2ccc(C)cc2)c1`, the displacement was 2.4%.

For the molecule `COc1ccc(OC)c(/C=C2/C=C(c3ccccc3)OC2=O)c1`, the displacement was found to be -24.5%.

With `COc1ccc(/C=c2\sc3n(c2=O)C(c2ccc(OC)cc2)C(C(=O)OC(C)C)=C(C)N=3)cc1` (stereo not drawn), the displacement was 10%.

Take `O=C1/C(=C/c2ccc(Cl)c(Cl)c2)SC(=S)N1Cc1ccco1`: the displacement came out at 14.2%.

Turning to `COCCOC(=O)c1c(C)oc2c1cc(NS(=O)(=O)c1ccc(F)cc1)c1ccccc12`, the displacement is 18%.

Turning to `Cc1ccc(-c2csc(NC(=O)c3ccc(S(=O)(=O)N4CCCCCC4)cc3)n2)cc1`, the displacement was -19%.

Regarding `COc1ccc(/C=C2/Sc3ccccc3C2=O)cc1Br`, the displacement turned out to be 116%.

As for `O=C1C=CC(=O)N1c1ccc(Cl)cc1[N+](=O)[O-]`, the displacement turned out to be -9%.

Take `COc1ccc(C(C)N(C)CCC(c2ccccc2)c2ccccc2)cc1OC` (stereo not drawn): the displacement is 5.7%.

Take `O=C(/C=C/c1ccc(F)cc1)NC(=S)NCc1ccco1`: the displacement was 18.2%.

Source of the values: PubChem BioAssay AID1240 (Sanford-Burnham Center for Chemical Genomics, 2008).
